What was measured:
Test in all cases: DAPPL (digital affinity profiling via proximity ligation, sequencing); 10 mM Tris-HCl pH 7.5, 50 mM NaCl, 1 mM DTT, 4% glycerol, room temperature, 30 min; GST-TFs on glutathione beads, 16-mer random dsDNA library, 0.1% formaldehyde crosslink after washing; high values mean tight binding
FEV = molecular target: T1, FEV (Homo sapiens, UniProt Q99581 1-238); settings: protein: recombinant; tags: N-terminal GST; dsDNA, one strand shown
T1 sequence: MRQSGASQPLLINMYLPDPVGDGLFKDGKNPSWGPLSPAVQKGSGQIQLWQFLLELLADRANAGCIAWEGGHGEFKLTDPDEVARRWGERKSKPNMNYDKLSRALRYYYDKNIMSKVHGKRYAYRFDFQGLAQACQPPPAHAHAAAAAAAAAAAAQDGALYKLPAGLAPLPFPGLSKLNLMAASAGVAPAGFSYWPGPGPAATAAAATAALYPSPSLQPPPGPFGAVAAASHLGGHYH
In short: (§1)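 GST fusions of human transcription factors were expressed in yeast and captured with glutathione beads. Once given DNA barcodes and pooled alongside a tag-only sample, they were incubated for 30 min at room temperature with 200 nmole of a random double-stranded 16-mer DNA library in Tris/NaCl/DTT/glycerol buffer, then washed, crosslinked (0.1% formaldehyde), proximity-ligated, PCR-amplified and sequenced on an Illumina NextSeq500. The binding signal of each hexamer is its read frequency for a factor divided by its frequency for the tag-only sample.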

ETV5 = ETV5 (Homo sapiens, UniProt P41161 1-510); settings: protein: recombinant; tags: N-terminal GST; dsDNA, one strand shown
ETV5, sequence (P41161 whole entry): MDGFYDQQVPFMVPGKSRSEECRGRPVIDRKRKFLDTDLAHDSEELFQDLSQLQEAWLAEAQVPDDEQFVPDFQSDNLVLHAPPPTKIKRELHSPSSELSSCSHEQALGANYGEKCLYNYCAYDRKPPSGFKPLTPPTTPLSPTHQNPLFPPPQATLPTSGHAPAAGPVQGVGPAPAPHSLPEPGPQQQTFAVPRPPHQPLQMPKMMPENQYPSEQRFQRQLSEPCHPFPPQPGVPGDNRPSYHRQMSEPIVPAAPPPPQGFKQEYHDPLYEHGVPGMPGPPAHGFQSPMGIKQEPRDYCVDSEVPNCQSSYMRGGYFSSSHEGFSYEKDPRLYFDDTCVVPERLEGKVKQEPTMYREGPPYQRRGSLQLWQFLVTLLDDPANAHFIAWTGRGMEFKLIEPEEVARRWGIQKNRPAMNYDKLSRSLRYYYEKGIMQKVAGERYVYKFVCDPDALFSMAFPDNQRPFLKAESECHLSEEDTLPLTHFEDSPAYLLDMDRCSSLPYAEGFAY
In short: as §1

HSF1 = HSF1 (Homo sapiens, UniProt Q00613 1-529); settings: protein: recombinant; tags: N-terminal GST; chain copies: 3; dsDNA, one strand shown
HSF1, sequence (Q00613 whole entry): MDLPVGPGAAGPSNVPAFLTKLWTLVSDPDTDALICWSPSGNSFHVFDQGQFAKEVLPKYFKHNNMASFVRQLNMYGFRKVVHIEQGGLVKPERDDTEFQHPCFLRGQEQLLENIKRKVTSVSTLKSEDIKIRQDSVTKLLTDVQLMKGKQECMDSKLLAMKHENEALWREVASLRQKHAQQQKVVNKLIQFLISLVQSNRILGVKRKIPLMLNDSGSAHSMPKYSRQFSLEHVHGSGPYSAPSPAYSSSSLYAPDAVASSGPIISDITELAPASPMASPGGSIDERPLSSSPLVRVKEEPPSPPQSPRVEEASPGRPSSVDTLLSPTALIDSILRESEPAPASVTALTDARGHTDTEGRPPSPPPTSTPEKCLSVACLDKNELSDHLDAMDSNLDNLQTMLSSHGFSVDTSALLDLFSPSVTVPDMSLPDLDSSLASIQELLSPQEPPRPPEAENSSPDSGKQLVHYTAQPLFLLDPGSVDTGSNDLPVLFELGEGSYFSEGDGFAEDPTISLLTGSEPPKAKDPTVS
In short: as §1

SPIC = molecular target: T2, SPIC (Homo sapiens, UniProt Q8N5J4 1-248); settings: protein: recombinant; tags: N-terminal GST; dsDNA, one strand shown
T2 sequence: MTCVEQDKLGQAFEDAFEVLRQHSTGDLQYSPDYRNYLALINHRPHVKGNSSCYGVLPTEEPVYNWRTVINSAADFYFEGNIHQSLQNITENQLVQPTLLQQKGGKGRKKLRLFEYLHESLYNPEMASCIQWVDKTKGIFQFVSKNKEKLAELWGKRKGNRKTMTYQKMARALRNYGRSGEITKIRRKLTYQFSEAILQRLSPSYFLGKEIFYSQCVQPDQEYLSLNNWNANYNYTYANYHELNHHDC
In short: as §1

ELF4 = ELF4 (Homo sapiens, UniProt Q99607 1-663); settings: protein: recombinant; tags: N-terminal GST; dsDNA, one strand shown
ELF4, sequence (Q99607 whole entry): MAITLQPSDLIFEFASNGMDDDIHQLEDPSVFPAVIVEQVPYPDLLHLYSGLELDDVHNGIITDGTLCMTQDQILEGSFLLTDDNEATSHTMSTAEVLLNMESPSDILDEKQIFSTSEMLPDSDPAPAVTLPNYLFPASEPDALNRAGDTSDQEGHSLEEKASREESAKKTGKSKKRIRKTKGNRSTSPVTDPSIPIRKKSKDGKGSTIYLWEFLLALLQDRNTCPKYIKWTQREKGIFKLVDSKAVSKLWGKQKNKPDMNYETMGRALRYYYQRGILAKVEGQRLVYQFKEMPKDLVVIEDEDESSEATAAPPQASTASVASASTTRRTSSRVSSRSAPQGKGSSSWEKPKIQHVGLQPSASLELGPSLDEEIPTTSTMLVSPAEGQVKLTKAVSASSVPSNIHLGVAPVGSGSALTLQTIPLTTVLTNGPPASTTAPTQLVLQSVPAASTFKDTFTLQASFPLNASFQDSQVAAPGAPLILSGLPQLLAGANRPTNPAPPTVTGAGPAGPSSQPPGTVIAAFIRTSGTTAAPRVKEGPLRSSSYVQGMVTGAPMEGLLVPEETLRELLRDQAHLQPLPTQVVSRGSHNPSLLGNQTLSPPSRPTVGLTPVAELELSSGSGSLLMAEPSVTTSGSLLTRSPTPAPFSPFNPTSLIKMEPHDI
In short: as §1

ELK4 = molecular target: T3, ELK4 (Homo sapiens, UniProt P28324-2 1-405); settings: protein: recombinant; tags: N-terminal GST; dsDNA, one strand shown
T3 sequence: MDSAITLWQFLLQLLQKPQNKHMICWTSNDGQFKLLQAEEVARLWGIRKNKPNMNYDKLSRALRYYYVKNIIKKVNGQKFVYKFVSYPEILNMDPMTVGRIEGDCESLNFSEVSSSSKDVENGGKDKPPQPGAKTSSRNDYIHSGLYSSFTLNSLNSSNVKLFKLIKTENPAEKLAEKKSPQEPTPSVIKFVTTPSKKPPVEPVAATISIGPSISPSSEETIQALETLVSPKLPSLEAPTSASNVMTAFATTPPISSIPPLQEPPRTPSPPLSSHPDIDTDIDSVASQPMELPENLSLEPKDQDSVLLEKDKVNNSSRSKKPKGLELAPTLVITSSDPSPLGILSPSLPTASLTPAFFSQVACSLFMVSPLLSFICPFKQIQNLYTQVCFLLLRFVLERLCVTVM
In short: as §1

ETV2 = molecular target: T4, ETV2 (Homo sapiens, UniProt O00321 1-342); settings: protein: recombinant; tags: N-terminal GST; dsDNA, one strand shown
T4 sequence: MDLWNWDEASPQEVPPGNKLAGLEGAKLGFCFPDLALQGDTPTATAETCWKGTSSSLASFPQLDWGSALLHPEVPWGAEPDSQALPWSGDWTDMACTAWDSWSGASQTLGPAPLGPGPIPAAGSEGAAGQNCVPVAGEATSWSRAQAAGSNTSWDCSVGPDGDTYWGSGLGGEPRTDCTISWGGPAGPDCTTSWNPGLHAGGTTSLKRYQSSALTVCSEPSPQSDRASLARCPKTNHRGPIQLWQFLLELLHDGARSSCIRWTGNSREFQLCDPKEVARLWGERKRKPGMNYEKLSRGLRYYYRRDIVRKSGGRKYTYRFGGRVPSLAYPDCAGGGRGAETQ
In short: as §1

ELF3 = molecular target: T5, ELF3 (Homo sapiens, UniProt P78545 1-371); settings: protein: recombinant; tags: N-terminal GST; dsDNA, one strand shown
T5 sequence: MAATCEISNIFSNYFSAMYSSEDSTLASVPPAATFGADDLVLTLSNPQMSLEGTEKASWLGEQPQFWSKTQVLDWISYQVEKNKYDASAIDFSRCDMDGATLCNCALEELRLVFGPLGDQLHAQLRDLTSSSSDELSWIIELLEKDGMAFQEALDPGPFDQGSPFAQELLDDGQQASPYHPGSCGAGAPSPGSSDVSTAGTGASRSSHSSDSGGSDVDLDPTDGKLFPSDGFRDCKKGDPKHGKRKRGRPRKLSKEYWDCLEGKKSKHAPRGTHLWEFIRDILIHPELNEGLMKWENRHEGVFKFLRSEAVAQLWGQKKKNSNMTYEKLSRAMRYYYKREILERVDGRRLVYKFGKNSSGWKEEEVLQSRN
In short: as §1

ETV1 = ETV1 (Homo sapiens, UniProt P50549 1-477); settings: protein: recombinant; tags: N-terminal GST; dsDNA, one strand shown
ETV1, sequence (P50549 whole entry): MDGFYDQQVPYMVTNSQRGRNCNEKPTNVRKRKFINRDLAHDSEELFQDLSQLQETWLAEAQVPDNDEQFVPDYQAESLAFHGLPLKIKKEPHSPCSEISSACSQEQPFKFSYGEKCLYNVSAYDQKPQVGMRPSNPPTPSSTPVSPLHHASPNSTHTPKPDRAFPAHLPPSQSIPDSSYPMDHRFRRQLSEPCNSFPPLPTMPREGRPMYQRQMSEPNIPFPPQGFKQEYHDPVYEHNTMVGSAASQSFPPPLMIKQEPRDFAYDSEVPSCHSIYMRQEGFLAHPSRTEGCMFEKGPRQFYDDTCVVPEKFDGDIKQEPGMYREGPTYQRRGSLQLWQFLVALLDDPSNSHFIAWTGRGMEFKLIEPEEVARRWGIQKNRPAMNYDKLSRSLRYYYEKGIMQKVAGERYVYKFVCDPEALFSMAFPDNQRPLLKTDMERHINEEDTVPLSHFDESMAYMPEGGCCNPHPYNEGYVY
In short: as §1

Sequence: ACCGTC
- binding signal (FEV): 1.17 fold enrichment (6-mer frequency, TF over GST control)
- binding signal (ETV5): 1.12 fold enrichment (6-mer frequency, TF over GST control)
- binding signal (HSF1): 1.13 fold enrichment (6-mer frequency, TF over GST control)
- binding signal (SPIC): 1.2 fold enrichment (6-mer frequency, TF over GST control)
- binding signal (ELF4): 1.17 fold enrichment (6-mer frequency, TF over GST control)
- binding signal (ELK4): 1.17 fold enrichment (6-mer frequency, TF over GST control)
- binding signal (ETV2): 1.29 fold enrichment (6-mer frequency, TF over GST control)
- binding signal (ELF3): 1.15 fold enrichment (6-mer frequency, TF over GST control)
- binding signal (ETV1): 1.19 fold enrichment (6-mer frequency, TF over GST control)

— paper PMC7862700, “An all-to-all approach to the identification of sequence-specific readers for epigenetic DNA modifications on cytosine”
